Entries with a potency or affinity are not part of this list. Inconclusive results are not listed. Calls of active or inactive are those of the source.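 Rule for the calls, unless noted: active = fitted half-maximal concentration for viability loss no higher than twice the top valid dose, in every repeat run; inconclusive = repeat runs disagree, flat partial loss, or poor curve fit; inactive = the rest.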
Columns and labels:
[1] = RMG-1 ovarian cancer cell viability loss – cherry-pick, dose response (AID 687029;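 active = signal drop whose fitted half-maximal concentration is at most twice the top valid dose, in every test run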;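 note: cells exposed to compound for 96 hours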); conditions: RMG-1 viability, CellTiterGlo ATP luminescence, 96 h; series mostly up to 35 µM
[2] = IOSE-T80 viability loss, PAX8-independent line – cell-based, cherry-pick, selectivity assay for PAX8 inhibitor project, dose response (AID 687032); conditions: CellTiterGlo ATP luminescence, 96 h; series mostly up to 35 µM;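 note: cells exposed to compound for 96 h before reading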
[3] = CMV-driven luciferase expression suppression in HEK293 – cell-based, luminescence, dry powder, counter-screen for Pax8 inhibitor project, dose response (AID 743020;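 active = signal-lowering compounds whose fitted half-maximal concentration is at or below twice the top tested dose in every run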;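 note: HEK293 cells stably expressing the CMV luciferase reporter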); conditions: HEK293 CMV-luciferase reporter, SteadyGlo luminescence, 24 h; series mostly up to 35 µM
[4] = general cell-killing toxicity readout – plate reader, dry powder samples, cytotoxicity control for PAX8 inhibitor project, dose response (AID 743021; call rule not given here); conditions: cell line, non-specific cytotoxicity counter-screen; series mostly up to 35 µM

Measured: outcome

C[C@@H]1CCCCO[C@@H](CN(C)Cc2ccc(Cl)c(Cl)c2)[C@H](C)CN([C@@H](C)CO)C(=O)c2cc(NC(=O)CCC(F)(F)F)ccc2O1
inactive: all assays above

Cn1nnnc1Sc1ncnc2scc(-c3cccc(C(F)(F)F)c3)c12
inactive: all assays above

N=c1n(Cc2ccccc2)c2ccccc2n1CC(O)COc1ccc(Cl)cc1Cl (stereo unspecified)
inactive: all assays above

CCO[C@H]1OC(C(=O)N2CCN(Cc3ccccc3)CC2)=C[C@@H](c2ccc(C(F)(F)F)cc2)[C@@H]1CCCO
inactive: all assays above

CN(C)CCOc1ccc2c(c1)C(=O)C(=Cc1ncc([N+](=O)[O-])n1C)C2
inactive: all assays above

O=C1c2c(O)ccc(O)c2C(=O)c2c(NCCNCCO)ccc(NCCNCCO)c21
inactive: all assays above

Cc1ccc(S(=O)(=O)CCC(=O)c2ccc(O)cc2O)cc1
inactive: all assays above

CC(=O)N1CCN(c2ccc(NC(=O)c3ccc([N+](=O)[O-])o3)cc2Cl)CC1
inactive: all assays above

O=C(C[C@@H]1C/C=C/CC[C@H](Cc2ccc(F)cc2)C(=O)OC[C@@H](Cc2ccccc2)NC1=O)N[C@H](CO)Cc1ccccc1
inactive: [1] | [2] | [3]

CC(=O)NC(CCc1ccc(Cl)c(Cl)c1)c1cccc(O)c(=O)c1 (stereo unspecified)
inactive: all assays above

O=S(=O)(/C(=C/c1ccc(C(F)(F)F)cc1)c1nc2ccccc2[nH]1)c1ccccc1
inactive: all assays above

O=C(N/N=C/c1ccc(Cl)c([N+](=O)[O-])c1)c1cc(-c2ccc3c4c(cccc24)CC3)n[nH]1
inactive: all assays above

Cc1ccccc1N=C1N=C(N)c2ccccc21
inactive: all assays above

Cc1ccc2c(CC(=O)OCC(=O)Nc3ccc(Cl)cn3)coc2c1
inactive: [1] | [2] | [3]

C[C@H](CO)N1C[C@H](C)[C@H](CN(C)S(=O)(=O)c2cccc(F)c2)OCc2ccccc2-c2c(n(C)c3ccccc23)C1=O
inactive: all assays above

Cc1ccc(S(=O)(=O)c2nc(S(=O)(=O)c3ccccc3)sc2N2CCN(C)CC2)cc1
inactive: all assays above

COc1cccc(/C=N/NC(=O)c2ccc(N3CCCC3=O)cc2)c1
inactive: all assays above

C=C1C2(C(=O)Nc3ccc(SC(F)F)cc3)CCC(C2)C1(C)C (stereo unspecified)
inactive: all assays above

C[C@@H]1CCCCO[C@H](CN(C)Cc2ccncc2)[C@H](C)CN([C@@H](C)CO)C(=O)c2cc(NC(=O)NC3CCCCC3)ccc2O1
inactive: all assays above

COc1cc(Cl)c(NC2=CC(=O)C(=O)c3ccccc32)c(OC)c1
inactive: all assays above

COc1ccc(NS(=O)(=O)c2ccc(N3CCCC3)c(NC(=S)Nc3ccc(SC(F)F)cc3)c2)cc1
inactive: all assays above

CC[C@@]1(O)C(=O)OCc2c1cc1n(c2=O)Cc2cc3c(CN(C)C)c(O)ccc3nc2-1
inactive: all assays above

O=C(c1nnsc1S(=O)(=O)c1ccc(Cl)cc1)N1CCOCC1
inactive: all assays above

C=C1C(=O)[C@@]23[C@H](O)C[C@@H]4C(C)(C)CC[C@H](O)[C@@]4(C)[C@@H]2CC[C@@H]1[C@H]3O
inactive: all assays above

CCSc1nc(-c2ccccc2)nc(C(Cl)Cl)n1
inactive: all assays above

COc1ccccc1C(=O)Nc1nc2ccccc2s1
inactive: [1] | [2] | [3]

CN(Cc1ccccc1)N=Nc1nc[nH]c1C(N)=O
inactive: all assays above

O=C(CCl)N=c1sccn1Cc1ccccc1Cl
inactive: [1] | [2] | [3]

Cc1cc(Sc2nnc(N)s2)c2ccccc2n1
inactive: all assays above

O=C(CCc1ccc(S(=O)(=O)NCc2ccccc2)cc1)NCc1ccco1
inactive: all assays above

CC(=O)c1cccc(-c2csc3ncnc(Sc4nnnn4C)c23)c1
inactive: all assays above

COc1cc(/C=N/NC(=O)c2ccc(CN3C(=O)c4cccc5cccc3c45)cc2)cc(OC)c1O
inactive: all assays above

Cc1ccc(S(=O)(=O)N2CCCCC2)cc1NC(=O)Cc1c[nH]c2ccccc12
inactive: all assays above

O=C(NC1CC1)c1ccc2c(c1)C1C3CCC(C3)C1C(c1ccccc1)N2 (stereo unspecified)
inactive: all assays above

COc1ccc(-c2cc(-c3ccccc3)c(C#N)c(S(C)(=O)=O)n2)cc1
inactive: all assays above

COc1ccc(Br)cc1/C=C/C(=O)c1ccc(NC(C)=O)cc1
inactive: all assays above

Cc1noc(/C=C/c2ccco2)c1S(=O)(=O)N1CCC(C(=O)NC(C)c2ccccc2)CC1 (stereo unspecified)
inactive: all assays above

O=C(C[C@@H]1C[C@H]2c3cc(NS(=O)(=O)c4ccc(F)cc4)ccc3O[C@H]2[C@@H](CO)O1)NCc1ccc(Oc2ccccc2)cc1
inactive: all assays above

FC(F)(F)c1nnc2c(Sc3ccc(Cl)cc3)nc3ccccc3n12
inactive: all assays above

C=CC[C@H](CC(=O)N(CCO)Cc1ccccc1)C(=O)N[C@@H](COC(=O)[C@H](CC=C)CC(=O)OC(C)(C)C)Cc1c[nH]c2ccccc12
inactive: all assays above

C[C@@H]1CCCCO[C@@H](CN(C)Cc2ccc3c(c2)OCO3)[C@H](C)CN([C@@H](C)CO)C(=O)c2cc(NC(=O)Nc3ccc(C(F)(F)F)cc3)ccc2O1
inactive: all assays above

CCc1ccc(CNC(=O)C2CCCN(c3nnc(C)c4c(C)n(-c5ccccc5)nc34)C2)cc1 (stereo unspecified)
inactive: all assays above

CC(C)=CCC/C(C)=C/CNC(=O)C[C@H]1C[C@H](C(=O)N2CCOCC2)[C@@]2(C)c3[nH]c4ccc(Cl)cc4c3CCN2C1=O
inactive: all assays above

O=C(NCCC1CCCCN1S(=O)(=O)c1ccc(Cl)cc1)C(=O)NCc1ccncc1 (stereo unspecified)
inactive: all assays above

CCN(CC(=O)Nc1c(F)cccc1F)C(=O)c1cc(S(=O)(=O)N(CC)CC)ccc1N1CCCCC1
inactive: all assays above

COC(C(=O)C(O)C(C)O)C1Cc2cc3cc(OC4CC(OC5CC(O)C(O)C(C)O5)C(O)C(C)O4)c(C)c(O)c3c(O)c2C(=O)C1OC1CC(OC2CC(OC3CC(O)C(OC)C(C)O3)C(O)C(C)O2)C(O)C(C)O1 (stereo unspecified)
inactive: all assays above

Oc1ccc(C[C@H]2CNC(=S)N2CC2CCCN2C[C@H](Cc2ccccc2)N2C[C@H](Cc3ccc(O)cc3)N(CCc3ccccc3)C2=S)cc1 (stereo partly specified)
inactive: all assays above

O=C(Nc1cccc(Br)c1)c1ccc2c(c1)SC1=NS(=O)(=O)CCN12
inactive: all assays above

O=C(N/N=C/c1ccc(O)cc1)c1[nH]c2ccc(Br)cc2c1-c1ccccc1
inactive: all assays above

COC(=O)[C@@]12C[C@@H](CC(=O)N3CCN(C(=O)c4ccco4)CC3)C(=O)N(Cc3ccco3)C1=CCC(C)(C)C2
inactive: all assays above

C[C@H]1CCCCO[C@@H](CN(C)Cc2ccc(C(F)(F)F)cc2)[C@@H](C)CN([C@@H](C)CO)C(=O)c2cc(NS(=O)(=O)c3ccc(Cl)cc3)ccc2O1
inactive: all assays above

CCN(CC)c1ccc(C(NC(=O)C(C)C)c2ccc3cccnc3c2O)cc1 (stereo unspecified)
inactive: all assays above

Oc1ccc(/C=N\Nc2cc(N3CCOCC3)nc(N3CCOCC3)n2)c(O)c1
inactive: all assays above

CCN(CC)CC(C)(C)C(=O)/C=C/c1ccc(/C=C/C(=O)C(C)(C)CN(CC)CC)cc1
inactive: all assays above

O=C1c2ccccc2C(=O)c2[nH]c(=O)[nH]c21
inactive: all assays above

CC(=O)OC(C)(C)/C=C/C(=O)[C@](C)(O)C1[C@H](O)C[C@@]2(C)C3CC=C4C(C=C(O[C@@H]5O[C@H](CO)[C@@H](O)[C@H](O)[C@H]5O)C(=O)C4(C)C)[C@]3(C)C(=O)C[C@]12C (stereo partly specified)
inactive: all assays above

O=C(Nc1ccc(S(=O)(=O)NC2=NCCCCC2)cc1)c1ccc([N+](=O)[O-])s1
inactive: all assays above

COc1ccc(COC(=O)c2cc([N+](=O)[O-])ccc2N2CCOCC2)cc1F
inactive: all assays above

O=C(N/N=C/c1ccsc1)c1cc(-c2cccs2)nc2ccccc12
inactive: all assays above

Cc1ccc(C)c(N2CCN(C(=O)CCCCCn3c(=S)[nH]c4ccc(N5CCOCC5)cc4c3=O)CC2)c1
inactive: all assays above

— PubChem BioAssay
